Several values for one entry are separate records, joined by “and”; a condition that tells them apart may be missing. Equal entries are not always repeated. About 2,000 (36%) of roughly 5,500 compounds were called active. Inconclusive results (about 18%) are left out. This is one part of the list. Values without a mark were called inactive. No stated cut-off is given here; in the data, active means normalized growth mostly below about 0.91 (no sharp cut-off); inconclusive means no clear call, values can overlap the other calls; inactive means mostly above about 0.92.
Test: chemical genetic growth profiling, strain panel (AID 1159580);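 further: tested at 20 µM; growth read once vehicle control cultures reached saturation at 30 °C; 1 = growth at the plate median or of vehicle wells; lower values mean less growth of the strain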
Settings: S. cerevisiae deletion strains, growth OD

## CO/N=C(\C(=O)N[C@@H]1C(=O)N2C(C(=O)O)=C(CSc3nc(=O)c(O)nn3C)CS[C@H]12)c1csc(N)n1
Locus YAL021C, strain ccr4, hits give low values
  normalized growth: 0.982
Locus YAL026C, strain drs2, hits give low values
  normalized growth: 0.974
Locus YAL030W, strain snc1, hits give low values
  normalized growth: 0.984
Locus YBL061C, strain skt5, hits give low values
  normalized growth: 0.966
Locus YBR009C, strain hhf1, hits give low values
  normalized growth: 0.985
Locus YBR021W, strain FUR4, hits give low values
  normalized growth: 1.03
Locus YBR023C, strain chs3, hits give low values
  normalized growth: 0.979
Locus YBR171W, strain sec66, hits give low values
  normalized growth: 0.96
Locus YBR229C, strain ROT2, hits give low values
  normalized growth: 0.999
Locus YBR231C, strain swc5, hits give low values
  normalized growth: 0.975
Locus YBR279W, strain paf1, hits give low values
  normalized growth: 0.959
Locus YCL011C, strain gbp2, hits give low values
  normalized growth: 0.958
Locus YCL016C, strain dcc1, hits give low values
  normalized growth: 0.976
Locus YCL029C, strain bik1, hits give low values
  normalized growth: 0.986
Locus YCL061C, strain MRC1, hits give low values
  normalized growth: 0.969
Locus YCL069W, strain vba3, hits give low values
  normalized growth: 0.986
Locus YCR088W, strain abp1, hits give low values
  normalized growth: 0.962
Locus YDL005C, strain med2, hits give low values
  normalized growth: 0.984
Locus YDL035C, strain GPR1, hits give low values
  normalized growth: 0.982
Locus YDL040C, strain nat1, hits give low values
  normalized growth: 0.973
Locus YDL074C, strain BRE1, hits give low values
  normalized growth: 1.03
Locus YDL101C, strain DUN1, hits give low values
  normalized growth: 0.996
Locus YDL134C, strain PPH21, hits give low values
  normalized growth: 1
Locus YDL185W, strain tfp1, hits give low values
  normalized growth: 0.946
Locus YDL192W, strain arf1, hits give low values
  normalized growth: 0.984
Locus YDR001C, strain nth1, hits give low values
  normalized growth: 0.959
Locus YDR069C, strain doa4, hits give low values
  normalized growth: 1
Locus YDR101C, strain arx1, hits give low values
  normalized growth: 1.02
Locus YDR137W, strain rgp1, hits give low values
  normalized growth: 0.968
Locus YDR159W, strain sac3, hits give low values
  normalized growth: 0.921
Locus YDR162C, strain NBP2, hits give low values
  normalized growth: 0.97
Locus YDR195W, strain ref2
  normalized growth: 1.01
Locus YDR297W, strain sur2, hits give low values
  normalized growth: 0.98
Locus YDR318W, strain mcm21, hits give low values
  normalized growth: 0.982
Locus YDR334W, strain swr1, hits give low values
  normalized growth: 0.931
Locus YDR335W, strain msn5, hits give low values
  normalized growth: 0.966
Locus YDR388W, hits give low values
  normalized growth: 0.981
Locus YDR392W, strain spt3, hits give low values
  normalized growth: 0.968
Locus YDR502C, strain sam2, hits give low values
  normalized growth: 1.01
Locus YEL003W, strain gim4, hits give low values
  normalized growth: 0.972
Locus YEL037C, strain rad23, hits give low values
  normalized growth: 0.969
Locus YEL061C, strain CIN8 (second series), hits give low values
  normalized growth: 0.947
Locus YEL061C, strain CIN8, hits give low values
  normalized growth: 1
Locus YER015W, strain faa2, hits give low values
  normalized growth: 0.977
Locus YER016W, strain bim1, hits give low values
  normalized growth: 0.976
Locus YER110C, hits give low values
  normalized growth: 0.974
Locus YER111C, strain swi4, hits give low values
  normalized growth: 0.979
Locus YER155C, strain BEM2 (second series), hits give low values
  normalized growth: 0.959
Locus YER155C, strain BEM2, hits give low values
  normalized growth: 1.01
Locus YER167W, strain BCK2, hits give low values
  normalized growth: 0.988
Locus YFR010W, strain ubp6, hits give low values
  normalized growth: 0.959
Locus YGL078C, strain dbp3, hits give low values
  normalized growth: 0.992
Locus YGL086W, strain mad1, hits give low values
  normalized growth: 1.03
Locus YGL167C, strain pmr1, hits give low values
  normalized growth: 0.956
Locus YGL173C, strain kem1, hits give low values
  normalized growth: 0.975
Locus YGL227W, strain vid30, hits give low values
  normalized growth: 0.977
Locus YGL240W, strain doc1, hits give low values
  normalized growth: 0.975
Locus YGL248W, strain PDE1, hits give low values
  normalized growth: 1
Locus YGL253W, strain hxk2, hits give low values
  normalized growth: 0.981
Locus YGR135W, strain pre9, hits give low values
  normalized growth: 0.948
Locus YGR252W, strain gcn5, hits give low values
  normalized growth: 1.02
Locus YHR013C, strain ard1, hits give low values
  normalized growth: 1.2 [resistant] (active)
Locus YHR027C, strain rpn1, hits give low values
  normalized growth: 0.978
Locus YHR030C, strain SLT2, hits give low values
  normalized growth: 0.988 and 1.01
Locus YHR079C, strain IRE1 (second series), hits give low values
  normalized growth: 0.966
Locus YHR079C, strain IRE1, hits give low values
  normalized growth: 1.01
Locus YHR094C, strain hxt1, hits give low values
  normalized growth: 0.976
Locus YHR129C, strain ARP1, hits give low values
  normalized growth: 0.992
Locus YHR142W, strain chs7, hits give low values
  normalized growth: 0.982
Locus YHR200W, strain rpn10, hits give low values
  normalized growth: 0.984
Locus YIL066C, strain RNR3, hits give low values
  normalized growth: 1.02
Locus YIL073C, strain SPO22, hits give low values
  normalized growth: 0.941
Locus YIL125W, strain kgd1, hits give low values
  normalized growth: 0.985
Locus YIR030C, strain dcg1, hits give low values
  normalized growth: 0.961
Locus YJL092W, strain hpr5, hits give low values
  normalized growth: 0.975
Locus YJL095W, strain BCK1 (second series), hits give low values
  normalized growth: 0.966
Locus YJL095W, strain BCK1, hits give low values
  normalized growth: 1.02 and 0.999
Locus YJL115W, strain asf1, hits give low values
  normalized growth: 0.952
Locus YJL129C, strain trk1, hits give low values
  normalized growth: 0.958
Locus YJL134W, strain LCB3, hits give low values
  normalized growth: 0.993
Locus YJL154C, strain vps35, hits give low values
  normalized growth: 0.954
Locus YJL164C, strain tpk1, hits give low values
  normalized growth: 0.992
Locus YJL166W, strain qcr8, hits give low values
  normalized growth: 0.981
Locus YJL168C, strain set2, hits give low values
  normalized growth: 0.998
Locus YJL187C, strain SWE1 (second series), hits give low values
  normalized growth: 1.01
Locus YJR043C, strain POL32, hits give low values
  normalized growth: 1.03
Locus YJR066W, strain TOR1, hits give low values
  normalized growth: 0.965
Locus YJR075W, strain HOC1, hits give low values
  normalized growth: 0.994
Locus YKL009W, strain mrt4, hits give low values
  normalized growth: 0.974
Locus YKL068W, hits give low values
  normalized growth: 0.974
Locus YKL085W, strain MDH1 (second series), hits give low values
  normalized growth: 0.984
Locus YKL085W, strain MDH1, hits give low values
  normalized growth: 0.984
Locus YKL160W, strain elf1, hits give low values
  normalized growth: 0.968
Locus YKL190W, strain CNB1, hits give low values
  normalized growth: 0.992
Locus YKR001C, strain vps1, hits give low values
  normalized growth: 0.993
Locus YKR026C, strain gcn3, hits give low values
  normalized growth: 0.974
Locus YKR091W, strain srl3, hits give low values
  normalized growth: 0.982
Locus YLL001W, strain dnm1, hits give low values
  normalized growth: 0.965
Locus YLL026W, hits give low values
  normalized growth: 0.986
Locus YLL041C, strain sdh2, hits give low values
  normalized growth: 0.949
Locus YLR027C, strain aat2, hits give low values
  normalized growth: 0.971
Locus YLR039C, strain RIC1, hits give low values
  normalized growth: 0.988
Locus YLR058C, strain SHM2, hits give low values
  normalized growth: 0.994
Locus YLR102C, strain apc9, hits give low values
  normalized growth: 0.985
Locus YLR113W, strain HOG1, hits give low values
  normalized growth: 1.04
Locus YLR221C, strain rsa3, hits give low values
  normalized growth: 0.969
Locus YLR258W, strain gsy2, hits give low values
  normalized growth: 0.957
Locus YLR262C, strain YPT6 (second series), hits give low values
  normalized growth: 0.947
Locus YLR262C, strain YPT6, hits give low values
  normalized growth: 0.982
Locus YLR268W, strain sec22, hits give low values
  normalized growth: 0.992
Locus YLR320W, strain mms22, hits give low values
  normalized growth: 0.97
Locus YLR330W, strain CHS5, hits give low values
  normalized growth: 0.983
Locus YLR342W, strain FKS1 (second series), hits give low values
  normalized growth: 0.985
Locus YLR342W, strain FKS1, hits give low values
  normalized growth: 0.983
Locus YLR357W, strain rsc2, hits give low values
  normalized growth: 0.893
Locus YLR370C, strain arc18, hits give low values
  normalized growth: 0.971
Locus YLR371W, strain rom2, hits give low values
  normalized growth: 0.979
Locus YLR384C, strain iki3, hits give low values
  normalized growth: 0.967
Locus YLR418C, strain cdc73, hits give low values
  normalized growth: 0.994
Locus YML016C, strain PPZ1, hits give low values
  normalized growth: 0.996
Locus YML032C, strain rad52, hits give low values
  normalized growth: 1.02
Locus YML120C, strain ndi1, hits give low values
  normalized growth: 0.986
Locus YML124C, strain tub3, hits give low values
  normalized growth: 0.989
Locus YMR058W, strain fet3, hits give low values
  normalized growth: 0.969
Locus YMR078C, strain ctf18, hits give low values
  normalized growth: 0.964
Locus YMR125W, strain sto1, hits give low values
  normalized growth: 0.958
Locus YMR129W, hits give low values
  normalized growth: 0.996
Locus YMR205C, strain PFK2, hits give low values
  normalized growth: 0.968
Locus YMR223W, strain ubp8, hits give low values
  normalized growth: 0.96
Locus YMR231W, strain pep5, hits give low values
  normalized growth: 0.977
Locus YMR263W, strain SAP30, hits give low values
  normalized growth: 1.01
Locus YMR307W, strain GAS1, hits give low values
  normalized growth: 0.981
Locus YNL067W, strain RPL9B, hits give low values
  normalized growth: 1.02
Locus YNL071W, strain lat1, hits give low values
  normalized growth: 0.956
Locus YNL183C, strain NPR1, hits give low values
  normalized growth: 0.96
Locus YNL209W, strain ssb2, hits give low values
  normalized growth: 0.961
Locus YNL233W, strain BNI4, hits give low values
  normalized growth: 1.03
Locus YNL248C, strain rpa49, hits give low values
  normalized growth: 0.924
Locus YNL250W, strain rad50, hits give low values
  normalized growth: 0.951
Locus YNL271C, strain bni1, hits give low values
  normalized growth: 0.992
Locus YNL298W, strain CLA4, hits give low values
  normalized growth: 0.969
Locus YNL307C, strain MCK1, hits give low values
  normalized growth: 0.987
Locus YNL322C, strain KRE1 (second series), hits give low values
  normalized growth: 0.978
Locus YNR049C, strain mso1, hits give low values
  normalized growth: 0.97
Locus YNR052C, strain pop2, hits give low values
  normalized growth: 0.986
Locus YOL006C, strain TOP1, hits give low values
  normalized growth: 1.11
Locus YOL012C, strain htz1
  normalized growth: 0.913
Locus YOL147C, strain pex11, hits give low values
  normalized growth: 0.972
Locus YOR001W, strain rrp6, hits give low values
  normalized growth: 0.963
Locus YOR061W, strain CKA2, hits give low values
  normalized growth: 0.998
Locus YOR069W, strain VPS5, hits give low values
  normalized growth: 0.988
Locus YOR070C, strain gyp1, hits give low values
  normalized growth: 0.977
Locus YOR080W, strain dia2, hits give low values
  normalized growth: 0.971
Locus YOR083W, strain WHI5, hits give low values
  normalized growth: 0.981
Locus YOR106W, strain vam3, hits give low values
  normalized growth: 0.933
Locus YOR136W, strain idh2, hits give low values
  normalized growth: 0.994
Locus YOR144C, strain elg1, hits give low values
  normalized growth: 0.993
Locus YOR184W, strain ser1, hits give low values
  normalized growth: 0.974
Locus YOR231W, strain MKK1, hits give low values
  normalized growth: 1.04
Locus YOR265W, strain rbl2, hits give low values
  normalized growth: 0.976
Locus YOR270C, strain vph1, hits give low values
  normalized growth: 0.947
Locus YOR290C, strain snf2, hits give low values
  normalized growth: 0.962
Locus YOR316C, strain cot1, hits give low values
  normalized growth: 0.982
Locus YPL051W, strain arl3, hits give low values
  normalized growth: 0.964
Locus YPL055C, strain LGE1, hits give low values
  normalized growth: 1.07
Locus YPL078C, strain atp4, hits give low values
  normalized growth: 0.991
Locus YPL106C, strain sse1, hits give low values
  normalized growth: 0.917
Locus YPL240C, strain hsp82, hits give low values
  normalized growth: 0.975
Locus YPL241C, strain CIN2, hits give low values
  normalized growth: 0.982
Locus YPL256C, strain CLN2, hits give low values
  normalized growth: 1.02
Locus YPR119W, strain clb2, hits give low values
  normalized growth: 0.988
Locus YPR141C, strain kar3, hits give low values
  normalized growth: 0.995
Locus YPR163C, strain tif3, hits give low values
  normalized growth: 0.968
Locus YPR167C, strain met16, hits give low values
  normalized growth: 0.976
Strain wtn01, hits give low values
  normalized growth: 0.981

Reference: PubChem BioAssay AID1159580 (chemical genetic matrix, 2015)
